Here are results for three compounds from PubChem BioAssay (EPA / NIEHS).

Calls of active or inactive are those of the source. The calls were made as follows: active = hit-call score of the fitted dose curve at least 0.9, where 1 is the maximum; inactive = score below 0.9.

Conditions in all cases: mRNA level, 48 h; actives raise or lower the signal
Read-out in test [1]: Paternally Expressed 10 (PEG10), PEG10 (gene 23089)
Nature of the test: LTEA_HepaRG_PEG10: Life Technologies and Expression Analysis (LTEA) Assay for Paternally Expressed 10 (PEG10) using HepaRG (AID 2283520). The gist of the method: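 Human HepaRG cultures are dosed for 48 h across an eight-point half-log series starting at 100 uM, with 0.5% DMSO as vehicle and baseline. Gain or loss of PEG10 transcript is measured by qRT-PCR and fitted in both directions.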

Read-out in test [2]: Nuclear factor NF-kappa-B p105 subunit (Homo sapiens) (UniProt P19838)
Nature of the test: LTEA_HepaRG_NFKB1: Life Technologies and Expression Analysis (LTEA) Assay for Nuclear Factor Kappa B Subunit 1 (NFKB1) using HepaRG (AID 2283521).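 As to outcome: differentiated human HepaRG liver cells in serum-free induction medium; TaqMan qRT-PCR transcript normalised to ACTB GAPDH and POLR2A housekeeping genes.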 Summed up: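 HepaRG, 48 h exposure; 8-pt half-log series from 100 uM in 0.5% DMSO; duplicates. Readout: NFKB1 mRNA by qRT-PCR (Fluidigm arrays), housekeeping-normalized. Gain/loss fit vs DMSO baseline.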

Read-out in test [3]: Protein phosphatase 2A (PPP2R4), PTPA (gene 5524)
Nature of the test: LTEA_HepaRG_PPP2R4: Life Technologies and Expression Analysis (LTEA) Assay for Protein phosphatase 2A (PPP2R4) using HepaRG (AID 2283522). Summed up:
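Cells were plated, cultured 48 h, switched to serum-free induction medium, then dosed for 48 h (8 points, max 100 uM, 0.5% DMSO). RNA was isolated and PPP2R4 expression measured by TaqMan qRT-PCR.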

Read-out in test [4]: Phosphatase and tensin (PTEN), PTEN (gene 5728)
In words: LTEA_HepaRG_PTEN: Life Technologies and Expression Analysis (LTEA) Assay for Phosphatase and tensin (PTEN) using HepaRG (AID 2283523). Summed up:
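HepaRG, 48 h exposure, 8-pt half-log series from 100 uM top, 0.5% DMSO vehicle, duplicates. Readout: Fluidigm qRT-PCR of PTEN transcript; housekeeping normalization (ACTB, GAPDH, POLR2A). Gain or loss fitted relative to DMSO baseline.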

Read-out in test [5]: solute carrier (SLC22A1), SLC22A1 (gene 6580)
In words: LTEA_HepaRG_SLC22A1: Life Technologies and Expression Analysis (LTEA) Assay for solute carrier (SLC22A1) using HepaRG (AID 2283524).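 As to AC50: differentiated human HepaRG liver cells in serum-free induction medium.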 Summed up:
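qRT-PCR readout (TaqMan, Fluidigm arrays) of SLC22A1 transcript, normalized to three housekeeping genes; bidirectional curve fit relative to 0.5% DMSO vehicle. Differentiated human HepaRG cells, 48 h chemical exposure, top concentration 100 uM, half-log steps, eight points.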

Read-out in test [6]: Pyruvate Dehydrogenase Kinase 4 (PDK4), PDK4 (gene 5166)
Nature of the test: LTEA_HepaRG_PDK4: Life Technologies and Expression Analysis (LTEA) Assay for Pyruvate Dehydrogenase Kinase 4 (PDK4) using HepaRG (AID 2283525). The gist of the method:
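HepaRG (human liver line), 48 h chemical exposure, 8-pt half-log CRC top 100 uM, 0.5% DMSO vehicle, duplicates. Readout: TaqMan qRT-PCR of PDK4 mRNA, housekeeping-normalized; gain/loss fit relative to DMSO baseline.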

Read-out in test [7]: Nuclear factor erythroid 2-related factor 2 (Homo sapiens) (UniProt Q16236)
In words: LTEA_HepaRG_NFE2L2: Life Technologies and Expression Analysis (LTEA) Assay for Nuclear factor erythroid 2-related factor 2 (NFE2L2) Transcription Factor using HepaRG (AID 2283527).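 As to outcome: TaqMan qRT-PCR transcript level normalised to ACTB GAPDH and POLR2A housekeeping genes.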 The gist of the method:
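HepaRG, 48 h dosing, 8-pt half-log series from 100 uM in 0.5% DMSO, duplicates. Read-out: NFE2L2 mRNA by qRT-PCR (ACTB/GAPDH/POLR2A normalization). Bidirectional curve fit vs DMSO baseline.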

Read-out in test [8]: succinate dehydrogenase complex iron sulfur subunit B (SDHB), SDHB (gene 6390)
In words: LTEA_HepaRG_SDHB: Life Technologies and Expression Analysis (LTEA) Assay for succinate dehydrogenase complex iron sulfur subunit B (SDHB) using HepaRG (AID 2283528). The gist of the method:
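Readout is SDHB transcript level by qRT-PCR, normalised to three housekeeping genes and fitted bidirectionally against 0.5% DMSO vehicle. Human HepaRG cells were treated for 48 h at up to 100 uM.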

Read-out in test [9]: solute carrier (SLCO1B1), SLCO1B1 (gene 10599)
In words: LTEA_HepaRG_SLCO1B1: Life Technologies and Expression Analysis (LTEA) Assay for solute carrier (SLCO1B1) using HepaRG (AID 2283530). Summed up:
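HepaRG, serum-free induction medium, 48 h dosing, 8-pt half-log from 100 uM, 0.5% DMSO vehicle, duplicates. Readout: SLCO1B1 mRNA, qRT-PCR, ACTB/GAPDH/POLR2A normalization; up or down fit vs DMSO.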

Read-out in test [10]: sulfotransferase 2A1 (SULT2A1), SULT2A1 (gene 6822)
In words: LTEA_HepaRG_SULT2A1: Life Technologies and Expression Analysis (LTEA) Assay for sulfotransferase 2A1 (SULT2A1) using HepaRG (AID 2283531). The gist of the method: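 Transcript levels of SULT2A1, quantified by qRT-PCR and normalized to three housekeeping genes, serve as the readout. Human HepaRG cultures receive test chemicals for 48 h at up to 100 uM in half-log steps, with 0.5% DMSO vehicle.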

Read-out in test [11]: Transforming Growth Factor (TGFA), TGFA (gene 7039)
In words: LTEA_HepaRG_TGFA: Life Technologies and Expression Analysis (LTEA) Assay for Transforming Growth Factor (TGFA) using HepaRG (AID 2283532). Summed up: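 qRT-PCR read-out of TGFA transcript, normalized to three housekeeping genes, fitted bidirectionally against 0.5% DMSO baseline. Human HepaRG cultures received chemicals for 48 h at eight half-log concentrations, top 100 uM.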

Read-out in test [12]: Transforming Growth Factor (TGFB1), TGFB1 (gene 7040)
Nature of the test: LTEA_HepaRG_TGFB1: Life Technologies and Expression Analysis (LTEA) Assay for Transforming Growth Factor (TGFB1) Transporter using HepaRG (AID 2283533). Summed up:
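HepaRG, 48 h post-plating, switched to serum-free induction medium; chemicals 100 uM top, half-log, 8 pts, 0.5% DMSO, dup; 48 h exposure; RNA → Fluidigm TaqMan qRT-PCR; norm ACTB/GAPDH/POLR2A; bidirectional fit vs DMSO.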

Read-out in a further test: TIMP1, TIMP1 (gene 7076)
In words: LTEA_HepaRG_TIMP1: Life Technologies and Expression Analysis (LTEA) Assay for TIMP1 using HepaRG (AID 2283534). Summed up: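 Readout is TIMP1 mRNA level measured by qRT-PCR and normalized to three housekeeping genes. Human HepaRG cells were treated for 48 h in duplicate at eight concentrations up to 100 uM (0.5% DMSO); gain or loss fitted against DMSO.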

Read-out in test [13]: Tumor necrosis factor receptor 1 (TNFRSF1A), TNFRSF1A (gene 7132)
Nature of the test: LTEA_HepaRG_TNFRSF1A: Life Technologies and Expression Analysis (LTEA) Assay for Tumor necrosis factor receptor 1 (TNFRSF1A) using HepaRG (AID 2283535). The gist of the method: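 Read-out is TNFRSF1A transcript level by TaqMan qRT-PCR, normalized to three housekeeping genes, scored as gain or loss of signal versus 0.5% DMSO. Human HepaRG cells received test chemicals for 48 h at up to 100 uM (half-log series).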

Read-out in test [14]: Thyroid Hormone Responsive (THRSP), THRSP (gene 7069)
In words: LTEA_HepaRG_THRSP: Life Technologies and Expression Analysis (LTEA) Assay for Thyroid Hormone Responsive (THRSP) using HepaRG (AID 2283536). The gist of the method:
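qRT-PCR read-out (Fluidigm TaqMan), housekeeping-normalized (ACTB/GAPDH/POLR2A). HepaRG, 48 h chemical exposure, 8-pt half-log series from 100 uM in 0.5% DMSO, duplicates. Bidirectional curve fit vs 0.5% DMSO baseline.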

Read-out in test [15]: Cellular tumor antigen p53 (Homo sapiens) (UniProt P04637)
Nature of the test: LTEA_HepaRG_TP53: Life Technologies and Expression Analysis (LTEA) Assay for Tumor Protein P53 (TP53) using HepaRG (AID 2283537). Summed up: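 Read-out is TP53 transcript level by microfluidic qRT-PCR, normalised to three housekeeping genes and fitted bidirectionally against DMSO. Human HepaRG cells received compounds for 48 h, highest concentration 100 uM.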

Read-out in test [16]: UDP glucuronosyltransferase (UGT1A1), UGT1A1 (gene 54658)
Nature of the test: LTEA_HepaRG_UGT1A1: Life Technologies and Expression Analysis (LTEA) Assay for UDP glucuronosyltransferase (UGT1A1) using HepaRG (AID 2283538). The gist of the method: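 Cells are plated, cultured 48 h, switched to serum-free induction medium, then dosed 48 h at eight concentrations (max 100 uM, 0.5% DMSO). RNA is isolated and UGT1A1 expression measured by qRT-PCR; changes versus DMSO are fitted in both directions.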

Read-out in test [17]: UDP glucuronosyltransferase (UGT1A6), UGT1A6 (gene 54578)
In words: LTEA_HepaRG_UGT1A6: Life Technologies and Expression Analysis (LTEA) Assay for UDP glucuronosyltransferase (UGT1A6) using HepaRG (AID 2283539). The gist of the method:
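HepaRG, 48 h post-plating switch to serum-free induction medium; chemical 48 h, 100 uM top, half-log x8, duplicate, 0.5% DMSO. Phenobarbital 1mM induction control. UGT1A6 mRNA by TaqMan qRT-PCR; gain/loss fit vs DMSO.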

Read-out in test [18]: NAD(P)H dehydrogenase [quinone] 1 (NQO1), NQO1 (gene 1728)
Nature of the test: LTEA_HepaRG_NQO1: Life Technologies and Expression Analysis (LTEA) Assay for NAD(P)H dehydrogenase [quinone] 1 (NQO1) using HepaRG (AID 2283526). Summed up:
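Transcript induction or suppression is quantified by qRT-PCR in human HepaRG liver cells dosed for 48 hours. Eight half-log concentrations topping at 100 uM are used, with 0.5% DMSO as vehicle and baseline.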

Read-out in test [19]: Signal transducer and activator of transcription 3 (Homo sapiens) (UniProt P40763)
In words: LTEA_HepaRG_STAT3: Life Technologies and Expression Analysis (LTEA) Assay for Signal transducer and activator of transcription (STAT3) using HepaRG (AID 2283529). Summed up:
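HepaRG, 48 h exposure, 8-pt half-log series (top 100 uM), 0.5% DMSO vehicle, duplicates. Readout: STAT3 transcript by Fluidigm qRT-PCR, housekeeping-normalized; bidirectional fit vs DMSO baseline.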

Chain of Nuclear factor erythroid 2-related factor 2 (Homo sapiens) (Q16236 whole entry, looked up): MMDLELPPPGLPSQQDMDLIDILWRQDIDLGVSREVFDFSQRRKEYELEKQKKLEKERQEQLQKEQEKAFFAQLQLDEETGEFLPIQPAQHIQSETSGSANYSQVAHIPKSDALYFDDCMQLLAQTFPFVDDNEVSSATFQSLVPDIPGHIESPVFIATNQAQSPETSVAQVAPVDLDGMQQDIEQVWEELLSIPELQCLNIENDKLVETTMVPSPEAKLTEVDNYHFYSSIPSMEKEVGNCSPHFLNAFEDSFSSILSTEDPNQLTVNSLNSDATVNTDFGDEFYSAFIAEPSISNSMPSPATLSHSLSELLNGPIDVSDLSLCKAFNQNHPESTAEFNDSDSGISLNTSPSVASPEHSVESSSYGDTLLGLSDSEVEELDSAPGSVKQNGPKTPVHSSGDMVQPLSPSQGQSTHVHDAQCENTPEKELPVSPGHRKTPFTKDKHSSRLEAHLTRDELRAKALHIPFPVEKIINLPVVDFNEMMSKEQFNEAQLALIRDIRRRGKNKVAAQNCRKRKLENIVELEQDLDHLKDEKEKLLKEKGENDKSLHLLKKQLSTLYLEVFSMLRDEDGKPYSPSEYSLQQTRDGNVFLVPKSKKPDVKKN
Chain of Cellular tumor antigen p53 (Homo sapiens) (P04637 whole entry, looked up): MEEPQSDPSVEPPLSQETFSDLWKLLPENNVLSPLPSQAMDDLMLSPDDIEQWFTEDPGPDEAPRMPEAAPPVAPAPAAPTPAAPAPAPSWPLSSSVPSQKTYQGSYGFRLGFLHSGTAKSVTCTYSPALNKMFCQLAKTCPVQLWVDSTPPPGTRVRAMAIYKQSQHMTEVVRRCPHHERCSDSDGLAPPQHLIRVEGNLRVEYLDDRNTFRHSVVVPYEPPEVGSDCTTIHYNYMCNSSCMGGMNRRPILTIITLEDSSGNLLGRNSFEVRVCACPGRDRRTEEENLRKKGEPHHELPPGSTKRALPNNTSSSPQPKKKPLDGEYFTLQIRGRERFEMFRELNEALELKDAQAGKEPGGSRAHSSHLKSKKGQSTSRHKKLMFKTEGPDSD
Chain of Nuclear factor NF-kappa-B p105 subunit (Homo sapiens) (P19838 whole entry, looked up): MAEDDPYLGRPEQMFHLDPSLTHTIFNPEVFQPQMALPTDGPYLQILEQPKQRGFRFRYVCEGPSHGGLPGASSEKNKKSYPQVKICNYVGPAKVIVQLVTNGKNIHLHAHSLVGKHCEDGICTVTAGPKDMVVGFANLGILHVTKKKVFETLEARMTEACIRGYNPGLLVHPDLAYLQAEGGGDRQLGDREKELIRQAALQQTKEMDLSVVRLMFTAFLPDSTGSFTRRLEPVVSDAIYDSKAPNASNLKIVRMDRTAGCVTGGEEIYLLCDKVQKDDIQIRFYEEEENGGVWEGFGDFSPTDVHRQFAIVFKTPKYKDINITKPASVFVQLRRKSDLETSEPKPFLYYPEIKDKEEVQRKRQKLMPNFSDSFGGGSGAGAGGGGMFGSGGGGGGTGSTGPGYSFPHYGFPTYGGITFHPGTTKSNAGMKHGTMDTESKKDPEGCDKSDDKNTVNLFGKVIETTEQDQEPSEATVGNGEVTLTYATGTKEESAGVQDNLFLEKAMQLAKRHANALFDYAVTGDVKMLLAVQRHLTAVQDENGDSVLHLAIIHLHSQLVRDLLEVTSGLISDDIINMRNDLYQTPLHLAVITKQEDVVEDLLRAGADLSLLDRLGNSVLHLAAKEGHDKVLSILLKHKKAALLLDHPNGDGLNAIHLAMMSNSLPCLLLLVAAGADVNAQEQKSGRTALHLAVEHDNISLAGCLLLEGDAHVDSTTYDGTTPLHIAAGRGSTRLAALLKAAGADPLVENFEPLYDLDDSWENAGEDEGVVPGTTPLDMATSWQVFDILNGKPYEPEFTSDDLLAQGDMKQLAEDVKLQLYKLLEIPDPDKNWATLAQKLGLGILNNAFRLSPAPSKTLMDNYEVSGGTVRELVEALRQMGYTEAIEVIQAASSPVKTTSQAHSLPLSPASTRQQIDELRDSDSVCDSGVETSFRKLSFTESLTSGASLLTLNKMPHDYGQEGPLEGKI
Chain of Signal transducer and activator of transcription 3 (Homo sapiens) (P40763 whole entry, looked up): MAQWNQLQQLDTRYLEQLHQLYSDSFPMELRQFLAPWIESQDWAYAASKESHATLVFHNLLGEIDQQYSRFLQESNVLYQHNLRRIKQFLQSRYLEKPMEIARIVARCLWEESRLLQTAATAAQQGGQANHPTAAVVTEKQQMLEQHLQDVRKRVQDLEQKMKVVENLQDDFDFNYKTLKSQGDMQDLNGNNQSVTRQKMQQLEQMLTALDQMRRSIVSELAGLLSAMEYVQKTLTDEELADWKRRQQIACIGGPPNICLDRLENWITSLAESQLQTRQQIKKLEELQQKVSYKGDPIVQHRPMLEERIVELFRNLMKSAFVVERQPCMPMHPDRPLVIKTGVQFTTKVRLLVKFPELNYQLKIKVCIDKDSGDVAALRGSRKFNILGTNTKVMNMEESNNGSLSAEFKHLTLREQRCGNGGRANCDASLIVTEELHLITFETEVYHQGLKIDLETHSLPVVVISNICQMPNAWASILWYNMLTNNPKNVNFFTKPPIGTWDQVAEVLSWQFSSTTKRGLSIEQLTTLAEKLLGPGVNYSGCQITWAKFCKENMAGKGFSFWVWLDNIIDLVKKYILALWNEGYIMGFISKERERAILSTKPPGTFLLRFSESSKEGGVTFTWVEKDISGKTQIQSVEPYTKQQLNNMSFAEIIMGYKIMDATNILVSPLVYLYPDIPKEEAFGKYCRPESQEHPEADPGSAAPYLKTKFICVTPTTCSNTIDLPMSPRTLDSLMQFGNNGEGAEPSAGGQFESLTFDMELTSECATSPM

As for `CCCCCCCCOc1ccc(C(=O)c2ccccc2)c(O)c1`, the call in [1], in [2], in test [3], in test [4], in test [5] and in test [6] was inactive. Also, the compound was called inactive in [7], in test [8], in test [9], in test [10], in test [11] and in test [12]. For the same compound, the outcome with TIMP1, TIMP1 (gene 7076) is “inactive”; in [13] it was “inactive”; in test [14] it was “inactive”; in [15], “inactive”; in [17] it was “inactive”. Also, the AC50 (usually the concentration at which the activity in the assay is half-maximal) in [16] is 20.4 µM (active).

Regarding `CN(C)C(=O)C1(N2CCCCC2)CCN(CC[C@@]2(c3ccc(Cl)c(Cl)c3)CN(C(=O)c3ccccc3)CCO2)CC1`, the compound was classed as inactive in test [1], in test [4], in [6], in test [18] and in test [11]. Further, the half-maximal activity concentration (AC50) is 80.3 µM (active) in test [2]; 27.2 µM (active) in test [3]; 27.6 µM (active) in test [5]; 47.2 µM (active) in test [7]; 22.5 µM (active) in test [8]; 47.2 µM (active) in [19]. In addition, the half-maximal activity concentration (AC50) is 23.1 µM (active) in test [9]; 23.3 µM (active) in [10]; 47.2 µM (active) in test [12]; 17.4 µM (active) with TIMP1, TIMP1 (gene 7076); 27.5 µM (active) in [13]; 24.2 µM (active) in [14]. The concentration at half-maximal activity (AC50) in [15] is 47.2 µM (active); in test [16], 27.6 µM (active); in [17] it was 25.7 µM (active).

Take `CCCCCCCC[Si](OCC)(OCC)OCC`: the compound was called inactive in [1], in [2], in [3], in [4], in test [5] and in [6]. For the same compound, the compound was classed as inactive in test [7], in test [8], in [19], in test [9], in test [10] and in test [11]. In addition, the outcome was “inactive” in test [12]; “inactive” with TIMP1, TIMP1 (gene 7076); “inactive” in [13]; “inactive” in test [14]; “inactive” in test [15]; “inactive” in [16]. Besides, the result in [17] was inactive.
